The supplement of paper PMC10811239

Test system: LEGO organoid PT (PTEN-/-; TP53-/-)
Test: bioluminescence (viable cell) signal fold change after vs before treatment, normalised to DMSO (ratio); higher = more tumour cell growth / less inhibition
Details: 10 µM; treatment time 6 days
Protocol: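 Luc2-labelled iPSC-derived glioblastoma-like organoids (LEGOs, genotypes PT = PTEN-/-;TP53-/-, PTCC = plus CDKN2A/B-/-, PTN = plus NF1-/-) were treated with 10 uM drug for 6 days (applied every other day) at 37 C. Bioluminescence imaging was done before treatment and 2 days after the last dose. BLI signals were normalised to the DMSO control on the same day and then to the pre-treatment signal (N=3).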

| SMILES | bioluminescence |
| --- | --- |
| CS(=O)(=O)c1ccc(C2=C(c3ccccc3)C(=O)OC2)cc1 [Rofecoxib] | 1.25 |
| CC(=O)OCC[N+](C)(C)C.[Cl-] [Acetylcholine chloride] | 0.981 |
| CCCN(CCc1cccs1)[C@H]1CCc2c(O)cccc2C1 [Rotigotine] | 0.925 |
| COC(c1ccccc1)(c1ccccc1)[C@H](Oc1nc(C)cc(C)n1)C(=O)O [Ambrisentan] | 0.999 |
| Cl.NC12CC3CC(CC(C3)C1)C2 [Amantadine hydrochloride] | 0.852 |
| CC(=O)N[C@@H](CS)C(=O)O [Acetylcysteine] | 1.23 |
| Cc1nc2n(c(=O)c1CCN1CCC(c3noc4cc(F)ccc34)CC1)CCCC2O (stereo not given) [Paliperidone] | 1.4 |
| N=C(N)NCCCC[C@@H]1NC(=O)CCSSC[C@@H](C(N)=O)NC(=O)[C@@H]2CCCN2C(=O)[C@H](Cc2c[nH]c3ccccc23)NC(=O)[C@H](CC(=O)O)NC(=O)CNC1=O [Eptifibatide] | 1.89 |
| CCCCC1C(=O)N(c2ccccc2)N(c2ccccc2)C1=O [Phenylbutazone] | 2.33 |
| Cc1cnc(NC(=O)C2=C(O)c3ccccc3S(=O)(=O)N2C)s1 [Meloxicam] | 0.756 |
| N[C@@H](CC(=O)O)C(=O)O [L-Aspartic acid] | 0.844 |
| CCN(CC)CCNC(=O)c1cc(Cl)c(N)cc1OC [5-Chloro-2-methoxyprocainamide] | 1.1 |
| CC(C)Oc1ccc(-c2nc(-c3cccc4c3CC[C@@H]4NCCO)no2)cc1C#N [Ozanimod] | 0.725 |
| O=C(O)c1cccnc1 [Niacin] | 0.772 |
| CN(C)CCOC(C)(c1ccccc1)c1ccccn1.O=C(O)CCC(=O)O (stereo not given) [Doxylamine succinate] | 0.83 |
| Cc1ncc([N+](=O)[O-])n1CCO [Metronidazole] | 0.839 |
| C/C=C(/C)C(=O)O[C@H]1C(C)=C[C@]23C(=O)[C@@H](C=C(CO)[C@@H](O)[C@]12O)[C@H]1[C@@H](C[C@H]3C)C1(C)C [Ingenol Mebutate] | 0.841 |
| C=C/C=C/C[C@@H](C)[C@@H](O)[C@H]1C(=O)N[C@@H](CC)C(=O)N(C)CC(=O)N(C)[C@@H](CC(C)C)C(=O)N[C@@H](C(C)C)C(=O)N(C)[C@@H](CC(C)C)C(=O)N[C@@H](C)C(=O)N[C@H](C)C(=O)N(C)[C@@H](CC(C)C)C(=O)N(C)[C@@H](CC(C)C)C(=O)N(C)[C@@H](C(C)C)C(=O)N1C [Voclosporin] | 0.414 |
| S=c1nc[nH]c2nc[nH]c12 [Mercaptopurine] | 4.23 |
| CC(C)(C)c1cc(C(C)(C)C)c(NC(=O)c2c[nH]c3ccccc3c2=O)cc1O [Ivacaftor] | 0.378 |

| SMILES | bioluminescence |
| --- | --- |
| C[C@]12CCC3=C4CCC(=O)C=C4CC[C@H]3[C@@H]1CC[C@@]2(O)CC#N [Dienogest] | 0.653 |
| CNCCC(Oc1ccc(C(F)(F)F)cc1)c1ccccc1.Cl (stereo not given) [Fluoxetine hydrochloride] | 0.929 |
| COc1cc2c(cc1OC)C(=O)C(CC1CCN(Cc3ccccc3)CC1)C2.Cl (stereo not given) [Donepezil HCl] | 0.543 |
| CN(C)CCc1c[nH]c2ccc(Cn3cncn3)cc12.O=C(O)c1ccccc1 [Rizatriptan benzoate] | 0.898 |
| COc1cc(C(C)=O)ccc1OCCCN1CCC(c2noc3cc(F)ccc23)CC1 [Iloperidone] | 1.45 |
| CCCCCCCCCCC[C@@H](C[C@@H]1OC(=O)[C@H]1CCCCCC)OC(=O)[C@H](CC(C)C)NC=O [Orlistat] | 1.4 |
| NC(=O)N1c2ccccc2C=Cc2ccccc21 [Carbamazepine] | 0.803 |
| CCc1cc(/C(C)=N/OCc2ccc(C3CCCCC3)c(C(F)(F)F)c2)ccc1CN1CC(C(=O)O)C1 [Siponimod] | 0.646 |
| CC1=C(/C=C/C(C)=C/C=C/C(C)=C/C(=O)O)C(C)(C)CCC1 [Tretinoin] | 0.834 |
| Nc1nc2ccc(OC(F)(F)F)cc2s1 [Riluzole] | 0.939 |
| CCC1(C)CC(=O)NC1=O (stereo not given) [Ethosuximide] | 0.871 |
| CO[C@H]1C(=O)[C@]2(C)[C@@H](OC)C[C@H]3OC[C@@]3(OC(C)=O)[C@H]2[C@H](OC(=O)c2ccccc2)[C@]2(O)C[C@H](OC(=O)[C@H](O)[C@@H](NC(=O)OC(C)(C)C)c3ccccc3)C(C)=C1C2(C)C [Cabazitaxel] | 1.15 |
| CN(Cc1cnc2nc(N)nc(N)c2n1)c1ccc(C(=O)N[C@@H](CCC(=O)O)C(=O)O)cc1 [Methotrexate] | 1.94 |
| C/C(O)=C(\C#N)C(=O)Nc1ccc(C(F)(F)F)cc1 [Teriflunomide] | 1.68 |
| NC(=O)OCC(COC(N)=O)c1ccccc1 [Felbamate] | 0.699 |
| CNCCCN1c2ccccc2CCc2ccccc21.Cl [Desipramine hydrochloride] | 0.858 |
| CC/C(=C(\c1ccccc1)c1ccc(OCCN(C)C)cc1)c1ccccc1.O=C(O)CC(O)(CC(=O)O)C(=O)O [Tamoxifen Z-isomer citrate] | 0.933 |
| C=CC(=O)Nc1cc(Nc2nccc(-c3cn(C)c4ccccc34)n2)c(OC)cc1N(C)CCN(C)C [Osimertinib] | 0.644 |
| C[C@@H](c1ncncc1F)[C@](O)(Cn1cncn1)c1ccc(F)cc1F [Voriconazole] | 0.515 |
| CCCNS(=O)(=O)Nc1ncnc(OCCOc2ncc(Br)cn2)c1-c1ccc(Br)cc1 [Macitentan] | 1.16 |
